# Many of the other results were omitted from the sample, so the strongest signals are more common in it than they were.
# B1: CVN (Nostoc ellipsosporum), P81180 (protein)
# chain: LGKFSQTCYNSAIQGSVLTSTCERTNGGYNTSSIDLNSVIENVDGSLKWQPSNFIETCRNTQLAGSSELAAECKTRAQQFVSTKINLDDHIANIDGTLKYE
# B2: CLECSF8 (Mus musculus), Q9Z2H6 (protein)
# chain: HYFLRWTRGSVVKLSDYHTRVTCIREEPQPGATGGTWTCCPVSWRAFQSNCYFPLNDNQTWHESERNCSGMSSHLVTINTEAEQNFVTQLLDKRFSYFLGLADENVEGQWQWVDKTPFNPHTVFWEKGESNDFMEEDCVVLVHVHEKWVWNDFPCHFEVRRICKLPGITFNWKPSK
# Columns and labels:
# Assay in all cases: glycan array binding signal (z-score within array); higher = stronger binding
# Conditions in all cases: glycan notation: IUPAC condensed, linker removed
# [1] = target: Neu5Ac(a2-3)[GalNAc(b1-4)]Gal(b1-4)Glc
# Outline: (§1)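 Negative Z-scores can be read as non-binding. The Z-score is calculated within each array and then averaged across arrays of one protein sequence at different concentrations or buffers and across linkers. Arrays, 3228 in all, were curated from the Consortium for Functional Glycomics database and kept only where the protein sequence was available.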
# [2] = target: Neu5Ac(a2-6)Gal(b1-4)GlcNAc(b1-3)Gal(b1-3)GlcNAc
# Outline: as §1
# [3] = target: Neu5Ac(a2-6)Gal(b1-4)GlcNAc(b1-3)Gal(b1-4)GlcNAc
# Outline: as §1
# [4] = target: Neu5Ac(a2-6)Gal(b1-4)GlcNAc(b1-3)Gal(b1-4)[Fuc(a1-3)]GlcNAc(b1-3)Gal(b1-4)[Fuc(a1-3)]GlcNAc
# Outline: as §1
# [5] = target: Neu5Ac(a2-8)Neu5Ac(a2-3)[Gal(b1-3)GalNAc(b1-4)]Gal(b1-4)Glc
# Outline: as §1
# [6] = target: Neu5Ac(a2-8)Neu5Ac(a2-8)Neu5Ac(a2-3)[GalNAc(b1-4)]Gal(b1-4)Glc
# Outline: as §1
# Neu5Gc(a2-6)GalNAc = target: Neu5Gc(a2-6)GalNAc
# Outline: as §1
# [7] = target: Neu5Gc(b2-6)Gal(b1-4)GlcNAc
# Outline: as §1
# [8] = target: Fuc(a1-2)[Gal(a1-3)]Gal(b1-4)GlcNAc(b1-3)Gal(b1-4)Glc
# Outline: as §1
# [9] = target: Fuc(a1-3)[Gal(b1-4)]GlcNAc(b1-3)Gal(b1-4)Glc
# Outline: as §1
# Gal(b1-4)Glc = target: Gal(b1-4)Glc
# Outline: as §1
# [10] = target: Gal(b1-4)GlcNAc(b1-2)Man(a1-3)[Gal(b1-4)GlcNAc(b1-2)Man(a1-6)]Man(b1-4)GlcNAc(b1-4)[Fuc(a1-6)]GlcNAc
# Outline: as §1
# [11] = target: Gal(b1-4)GlcNAc(b1-2)Man(a1-3)[Gal(b1-4)GlcNAc(b1-2)Man(a1-6)][GlcNAc(b1-4)]Man(b1-4)GlcNAc(b1-4)[Fuc(a1-6)]GlcNAc
# Outline: as §1
# Glc(a1-4)Glc = target: Glc(a1-4)Glc
# Outline: as §1
# [12] = target: Glc(a1-6)Glc(a1-4)Glc(a1-4)Glc
# Outline: as §1
# [13] = target: Glc(a1-6)Glc(a1-6)Glc(a1-6)Glc(a1-6)Glc(a1-6)Glc(a1-6)Glc(a1-6)Glc
# Outline: as §1
# [14] = target: GlcA(b1-3)Gal(b1-4)GlcNAc(b1-3)Gal(b1-4)Glc
# Outline: as §1
# [15] = target: GlcNAc(a1-4)Gal(b1-3)[Fuc(a1-2)]Gal
# Outline: as §1
# [16] = target: GlcNAc(b1-2)[GlcNAc(b1-4)]Man(a1-3)[GlcNAc(b1-2)[GlcNAc(b1-4)][GlcNAc(b1-6)]Man(a1-6)][GlcNAc(b1-4)]Man(b1-4)GlcNAc(b1-4)GlcNAc
# Outline: as §1
# [17] = target: GlcNAc(b1-4)GlcNAc(b1-4)GlcNAc
# Outline: as §1
# [18] = target: HexA(a1-3)GalNAc4S(b1-4)IdoA(a1-3)GalNAc4S(b1-4)IdoA(a1-3)GalNAc4S(b1-4)IdoA(a1-3)GalNAc4S(b1-4)IdoA(a1-3)GalNAc4S(b1-4)IdoA(a1-3)GalNAc4S(b1-4)IdoA(a1-3)GalNAc4S
# Outline: as §1
# [19] = target: Man(a1-2)Man(a1-3)[Man(a1-2)Man(a1-6)[Man(a1-3)]Man(a1-6)]Man(b1-4)GlcNAc(b1-4)GlcNAc
# Outline: as §1
# [20] = target: Man(a1-2)Man(a1-3)[Man(a1-3)[Man(a1-6)]Man(a1-6)]Man(b1-4)GlcNAc(b1-4)GlcNAc
# Outline: as §1
# [21] = target: Man(a1-3)[Man(a1-6)]Man(a1-6)[Man(a1-3)]Man
# Outline: as §1
# [22] = target: Neu4Ac5Ac(a2-3)Gal(b1-4)Glc
# Outline: as §1
# [23] = target: Neu5Ac(a2-3)Gal(b1-4)[Fuc(a1-3)]GlcNAc6S(b1-3)Gal(b1-4)Glc
# Outline: as §1
# [24] = target: Neu5Ac(a2-6)Gal(b1-3)GlcNAc(b1-3)[Fuc(a1-3)[Gal(b1-4)]GlcNAc(b1-6)]Gal(b1-4)Glc
# Outline: as §1
# Neu5Ac(a2-6)Gal(b1-4)Glc = target: Neu5Ac(a2-6)Gal(b1-4)Glc
# Outline: as §1
# [25] = target: Neu5Ac(a2-8)Neu5Ac(a2-3)Gal(b1-3)GalNAc(b1-4)[Neu5Ac(a2-3)]Gal(b1-4)Glc
# Outline: as §1
# [26] = target: Neu5Ac(a2-8)Neu5Ac(a2-8)Neu5Ac(a2-8)Neu5Ac(a2-8)Neu5Ac
# Outline: as §1
# [27] = target: Xyl(a1-6)Glc(b1-4)[Xyl(a1-6)]Glc(b1-4)[Xyl(a1-6)]Glc(b1-4)Glc
# Outline: as §1
binder,measurement,setting,value
B1,glycan array binding signal (z-score),[1],-0.305
same,glycan array binding signal (z-score),[2],-0.302
same,glycan array binding signal (z-score),[3],-0.284
same,glycan array binding signal (z-score),[4],0.537
same,glycan array binding signal (z-score),[5],-0.246
same,glycan array binding signal (z-score),[6],-0.237
same,glycan array binding signal (z-score),Neu5Gc(a2-6)GalNAc,-0.308
same,glycan array binding signal (z-score),[7],-0.306
B2,glycan array binding signal (z-score),[8],-0.424
same,glycan array binding signal (z-score),[9],-0.424
same,glycan array binding signal (z-score),Gal(b1-4)Glc,-0.424
same,glycan array binding signal (z-score),[10],-0.424
same,glycan array binding signal (z-score),[11],-0.424
same,glycan array binding signal (z-score),Glc(a1-4)Glc,0.06
same,glycan array binding signal (z-score),[12],3.29
same,glycan array binding signal (z-score),[13],1.5
same,glycan array binding signal (z-score),[14],3.5
same,glycan array binding signal (z-score),[15],-0.424
same,glycan array binding signal (z-score),[16],-0.424
same,glycan array binding signal (z-score),[17],1.74
same,glycan array binding signal (z-score),[18],0.136
same,glycan array binding signal (z-score),[19],-0.424
same,glycan array binding signal (z-score),[20],-0.424
same,glycan array binding signal (z-score),[21],4.16
same,glycan array binding signal (z-score),[22],0.312
same,glycan array binding signal (z-score),[23],-0.424
same,glycan array binding signal (z-score),[24],-0.424
same,glycan array binding signal (z-score),Neu5Ac(a2-6)Gal(b1-4)Glc,-0.424
same,glycan array binding signal (z-score),[25],9.51
same,glycan array binding signal (z-score),[26],1.77
same,glycan array binding signal (z-score),[27],3.32

# Source: the supplement of paper PMC8728848
